This is an account of results in PubChem BioAssay (EPA / NIEHS).

Active and inactive are the calls of the source. The calls were made as follows: active = hit-call score of the fitted dose curve at least 0.9, where 1 is the maximum; inactive = score below 0.9.

Chain of Hepatocyte nuclear factor 6 (Homo sapiens) (Q9UBC0 whole entry, looked up): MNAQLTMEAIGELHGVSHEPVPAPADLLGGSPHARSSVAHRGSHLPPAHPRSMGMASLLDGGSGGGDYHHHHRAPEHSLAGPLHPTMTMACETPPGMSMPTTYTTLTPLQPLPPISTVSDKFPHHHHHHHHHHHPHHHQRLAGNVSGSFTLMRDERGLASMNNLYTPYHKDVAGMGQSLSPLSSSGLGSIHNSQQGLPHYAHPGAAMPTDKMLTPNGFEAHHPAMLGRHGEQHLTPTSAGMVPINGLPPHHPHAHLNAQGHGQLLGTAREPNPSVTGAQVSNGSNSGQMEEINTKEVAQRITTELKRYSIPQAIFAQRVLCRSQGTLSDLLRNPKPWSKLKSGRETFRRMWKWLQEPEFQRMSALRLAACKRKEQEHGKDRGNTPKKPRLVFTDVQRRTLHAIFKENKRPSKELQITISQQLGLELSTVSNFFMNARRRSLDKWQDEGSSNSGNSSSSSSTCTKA

System in one test: not listed separately
Briefly: ATG_M_06_CIS: Attagene CIS-FACTORIAL HepG2 Assay for M06 Transcription Factor (Internal Marker) (AID 2282950). Particulars: HepG2 Attagene CIS-FACTORIAL M06 internal marker reporter; actives raise or lower the signal. In a few lines: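 Terse: HepG2, transient MRTU transfection (FuGene 6), 24 h dosing; total RNA, oligo(dT) RT, PCR, FAM label, HpaI cut, capillary electrophoresis; bidirectional fit vs DMSO baseline; background-control endpoint.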
As for `O=C(c1ccccc1)C(O)c1ccccc1` (stereo not given), the call was inactive.
For the compound `Cc1ccc2c(c1)C(=O)OC2=O`, the result was inactive.
For `CCCCCCCCc1ccc(S(=O)(=O)O)cc1`, the AC50 was 155 µM (active).
With `CCCCCCC(CO)CCCC` (stereo not given), the compound was classed as inactive.
Regarding `Nc1ccc2cc(S(=O)(=O)O)cc(O)c2c1N=Nc1ccccc1C(F)(F)F`, the call was inactive.
`CCCOCCO`: the compound was called inactive.
`COCCc1ccc(OCC(O)CNC(C)C)cc1` (stereo not given): the result was inactive.
Consider `FC(F)(F)COCC(F)(F)F`, for which the result was inactive.
Consider `CCCCCC(C=O)=Cc1ccccc1`, for which the compound was called inactive.
For `CCCC1O[C@@H]2C[C@H]3[C@@H]4CCC5=CC(=O)C=C[C@]5(C)[C@H]4[C@@H](O)C[C@]3(C)[C@]2(C(=O)CO)O1` (stereo not given in full), the outcome was inactive.
On the same count and under the same terms, next, `C=C(CC(=O)O)C(=O)O`: “inactive”; `C[C@H]1O[C@@H](O[C@H]2[C@@H](O)C[C@H](O[C@H]3[C@@H](O)C[C@H](O[C@H]4CC[C@@]5(C)[C@H](CC[C@@H]6[C@@H]5C[C@@H](O)[C@]5(C)[C@@H](C7=CC(=O)OC7)CC[C@]65O)C4)O[C@@H]3C)O[C@@H]2C)C[C@H](O)[C@@H]1O`: “inactive”.
As for `CCCC[P+](CCCC)(CCCC)CCCC`, the compound was classed as inactive.
As to `O=C1OC[C@H](Cc2cccc(O)c2)[C@H]1Cc1cccc(O)c1`, the compound was classed as inactive.
`Nc1ccn([C@H]2CS[C@@H](CO)O2)c(=O)n1`: the compound was called inactive.
With `CCCCC1CCC(O)CC1` (stereo not given), the call was inactive.
`Cc1c(OCC(F)(F)F)ccnc1CS(=O)c1nc2ccccc2[nH]1` (stereo not given): the call was inactive.
For the compound `CCC1(c2ccccc2)C(=O)NCNC1=O`, the call was inactive.
For the compound `C=C1CC[C@H](O)C/C1=C/C=C1\CCC[C@]2(C)[C@@H]([C@H](C)/C=C/[C@H](C)C(C)C)CC[C@@H]12`, the call was inactive.
Turning to `CCCC(C)=O`, the compound was classed as inactive.
On to `CCCCCCCCCCCCCCN(CCO)CCO`, for which the result was inactive.
Consider `CCCN(CCC)S(=O)(=O)c1ccc(C(=O)O)cc1`, for which the outcome was inactive.
Consider `C[C@H](CCC(=O)NCC(=O)O)[C@H]1CC[C@H]2[C@@H]3[C@H](O)C[C@@H]4C[C@H](O)CC[C@]4(C)[C@H]3C[C@H](O)[C@]12C`, for which the compound was called inactive.
`CC(Oc1cc(Cl)ccc1Cl)C(=O)O` (stereo not given): the compound was classed as inactive.

The target of a further test is Hypoxia-inducible factor 1-alpha (Homo sapiens) (UniProt Q16665). Briefly: ATG_HIF1a_CIS: Attagene CIS-FACTORIAL HepG2 Assay for human Hypoxia Inducible Factor 1 (HIF1A) (AID 2282951). The conditions noted are these: HepG2 Attagene cis-factorial HIF1a reporter transcription; actives raise or lower the signal. In a few lines: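 After 24 h chemical exposure of reporter-transfected HepG2 cells, reporter cDNA was PCR-amplified, labelled by 6-FAM primer extension (2 min 95 C, 20 s 68 C, 10 min 72 C), HpaI-cut (2 h, 37 C) and analysed by CE.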
Chain of Hypoxia-inducible factor 1-alpha (Homo sapiens) (Q16665 whole entry, looked up): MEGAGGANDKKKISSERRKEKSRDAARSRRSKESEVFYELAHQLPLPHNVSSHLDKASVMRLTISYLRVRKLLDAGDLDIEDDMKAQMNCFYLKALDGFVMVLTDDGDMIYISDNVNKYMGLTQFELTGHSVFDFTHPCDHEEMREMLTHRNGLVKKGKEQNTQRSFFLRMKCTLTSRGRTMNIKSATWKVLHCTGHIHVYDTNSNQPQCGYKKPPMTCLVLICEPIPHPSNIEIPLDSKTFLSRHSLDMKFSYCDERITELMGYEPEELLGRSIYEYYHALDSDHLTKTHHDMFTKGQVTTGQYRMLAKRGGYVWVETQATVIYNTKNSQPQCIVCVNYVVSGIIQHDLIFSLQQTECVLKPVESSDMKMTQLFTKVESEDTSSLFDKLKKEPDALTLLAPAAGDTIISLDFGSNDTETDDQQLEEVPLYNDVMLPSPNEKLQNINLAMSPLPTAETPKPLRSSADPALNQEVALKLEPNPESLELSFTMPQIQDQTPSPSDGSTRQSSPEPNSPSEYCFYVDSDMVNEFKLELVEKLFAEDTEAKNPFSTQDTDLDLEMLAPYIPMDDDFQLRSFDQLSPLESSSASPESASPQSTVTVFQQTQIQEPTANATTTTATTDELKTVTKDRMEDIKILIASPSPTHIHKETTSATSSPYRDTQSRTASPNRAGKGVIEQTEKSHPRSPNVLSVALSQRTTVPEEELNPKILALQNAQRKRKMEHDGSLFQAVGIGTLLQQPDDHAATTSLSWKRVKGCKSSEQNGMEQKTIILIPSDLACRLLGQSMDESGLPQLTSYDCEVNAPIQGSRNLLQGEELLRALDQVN
With `O=C(c1ccccc1)C(O)c1ccccc1` (stereo not given), the compound was called inactive.
Regarding `CCCCCCC(CO)CCCC` (stereo not given), the call was inactive.
Turning to `O=C(Nc1ccc([N+](=O)[O-])cc1)Nc1ccc([N+](=O)[O-])cc1` (tested in a mixture with another compound), the outcome was inactive.
On the same count and under the same terms, next, `COc1cc(Cl)c(OC)cc1N`: “inactive”.
For the compound `CCCCCC(C=O)=Cc1ccccc1`, the compound was classed as inactive.
As for `CCc1ccc(O)cc1`, the call was inactive.
On the same count and under the same terms, next, `NC(=S)NNC(N)=S`: “inactive”; `O=C1OC[C@H](Cc2cccc(O)c2)[C@H]1Cc1cccc(O)c1`: “inactive”; `C=CCOC(=O)CCCCCC`: “inactive”.
For the compound `CCCCC1CCC(O)CC1` (stereo not given), the result was inactive.
With `COc1cccc(OC)c1O`, the call was inactive.
As for `CSCCC=O`, the outcome was inactive.
As to `CS(=O)(=O)c1ccc(C2=C(c3ccccc3)C(=O)OC2)cc1`, the call was inactive.
Turning to `CCCCCCOCCOCCO`, the compound was classed as inactive.
As for `O=C(O)COCC(=O)O`, the compound was classed as inactive.
The same measure, in the same setting: for `CC[N+](C)(CC)CC` the value was “inactive”; for `CCCCCCCCCCCCCCN(CCO)CCO`, “inactive”.

In the next test the target is Hepatocyte nuclear factor 6 (Homo sapiens) (UniProt Q9UBC0). Description: ATG_HNF6_CIS: Attagene CIS-FACTORIAL HepG2 Assay for human Hepatocyte Nuclear Factor 6 (HNF6) (AID 2282952). The conditions noted are these: HepG2 Attagene cis-factorial HNF6 reporter transcription; actives raise or lower the signal. In short, it runs like this:
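Cells are HepG2 carrying transiently transfected cis-promoter reporter units. Treatment lasts 24 h, after which reporter transcripts are reverse-transcribed, amplified, FAM-labelled and sized by capillary electrophoresis. DMSO serves as baseline.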
Consider `O=C(c1ccccc1)C(O)c1ccccc1` (stereo not given), for which the result was inactive.
Take `Cc1ccc2c(c1)C(=O)OC2=O`: the compound was called inactive.
For `CCCCCCCCc1ccc(S(=O)(=O)O)cc1`, the AC50 was 167 µM (active).
As to `CCCCCCC(CO)CCCC` (stereo not given), the result was inactive.
The same measure, in the same setting: for `Nc1ccc2cc(S(=O)(=O)O)cc(O)c2c1N=Nc1ccccc1C(F)(F)F` the value was “inactive”.
The same measure, in the same setting: next, `CCCOCCO`: “inactive”; `COCCc1ccc(OCC(O)CNC(C)C)cc1` (stereo not given): “inactive”; `FC(F)(F)COCC(F)(F)F`: “inactive”.
Turning to `O=C(Nc1ccc([N+](=O)[O-])cc1)Nc1ccc([N+](=O)[O-])cc1` (tested in a mixture with another compound), the compound was called inactive.
Same read-out and setting: next, `COc1cc(Cl)c(OC)cc1N`: “inactive”; `CCCCCC(C=O)=Cc1ccccc1`: “inactive”; `CSc1c(Cl)c(Cl)c(Cl)c(Cl)c1Cl`: “inactive”.
In the case of `CCCC1O[C@@H]2C[C@H]3[C@@H]4CCC5=CC(=O)C=C[C@]5(C)[C@H]4[C@@H](O)C[C@]3(C)[C@]2(C(=O)CO)O1` (stereo not given in full), the compound was classed as inactive.
Turning to `C=C(CC(=O)O)C(=O)O`, the result was inactive.
`O=C(O)CNc1ccccc1`: the compound was classed as inactive.
Turning to `C[C@H]1O[C@@H](O[C@H]2[C@@H](O)C[C@H](O[C@H]3[C@@H](O)C[C@H](O[C@H]4CC[C@@]5(C)[C@H](CC[C@@H]6[C@@H]5C[C@@H](O)[C@]5(C)[C@@H](C7=CC(=O)OC7)CC[C@]65O)C4)O[C@@H]3C)O[C@@H]2C)C[C@H](O)[C@@H]1O`, the result was inactive.
Consider `CCc1ccc(O)cc1`, for which the result was inactive.
The same measure, in the same setting: next, `CCCC[P+](CCCC)(CCCC)CCCC`: “inactive”; `NC(=S)NNC(N)=S`: “inactive”.
As to `O=C1OC[C@H](Cc2cccc(O)c2)[C@H]1Cc1cccc(O)c1`, the result was inactive.
`C=CCOC(=O)CCCCCC`: the call was inactive.
Consider `Nc1ccn([C@H]2CS[C@@H](CO)O2)c(=O)n1`, for which the outcome was inactive.
Turning to `CCCCC1CCC(O)CC1` (stereo not given), the compound was called inactive.
Regarding `COc1cccc(OC)c1O`, the result was inactive.
With `Cc1c(OCC(F)(F)F)ccnc1CS(=O)c1nc2ccccc2[nH]1` (stereo not given), the compound was called inactive.
The same measure, in the same setting: next, `CCC1(c2ccccc2)C(=O)NCNC1=O`: “inactive”.
With `CSCCC=O`, the compound was called inactive.
For the compound `C=C1CC[C@H](O)C/C1=C/C=C1\CCC[C@]2(C)[C@@H]([C@H](C)/C=C/[C@H](C)C(C)C)CC[C@@H]12`, the compound was called inactive.
On to `CC(=O)Nc1ccc(C(=O)CCl)cc1`, for which the compound was classed as inactive.
In the case of `CCCC(C)=O`, the outcome was inactive.
For the compound `CS(=O)(=O)c1ccc(C2=C(c3ccccc3)C(=O)OC2)cc1`, the compound was called inactive.
Regarding `CCCCCCOCCOCCO`, the compound was called inactive.
On to `O=C(O)COCC(=O)O`, for which the compound was classed as inactive.
In the case of `CC[N+](C)(CC)CC`, the compound was called inactive.
Still for that read-out and setting: next, `CCCCCCCCCCCCCCN(CCO)CCO`: “inactive”; `CCCN(CCC)S(=O)(=O)c1ccc(C(=O)O)cc1`: “inactive”.
Take `C[C@H](CCC(=O)NCC(=O)O)[C@H]1CC[C@H]2[C@@H]3[C@H](O)C[C@@H]4C[C@H](O)CC[C@]4(C)[C@H]3C[C@H](O)[C@]12C`: the compound was classed as inactive.
Still for that read-out and setting: for `CC(Oc1cc(Cl)ccc1Cl)C(=O)O` (stereo not given) the value was “inactive”; for `C=C(C)C1CC=C(C)C(=O)C1` (stereo not given), “inactive”.
